# According to the supplement of paper PMC12819154, “High-throughput peptide-centric local stability assay extends protein–ligand identification to membrane proteins, tissues and bacteria” (Nature Structural & Molecular Biology, 2025):
# Compound: Nc1ncnc2c1ncn2[C@@H]1O[C@H](COP(=O)(O)OP(=O)(O)OP(=O)(O)O)[C@@H](O)[C@H]1O [adenosine 5'-triphosphate]
# Test: log2 fold change of tryptic peptide abundance, ligand vs vehicle (limited proteolysis) (log2 ratio); higher = more trypsin-susceptible (destabilized)
# Details: ligand concentration: 5 mM; sample: E. coli desalted lysate; replicate design: treated before aliquoting
# Experimental: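 HT-PELSA: desalted E. coli K-12 BW25113 lysate (with 12 mM MgCl2) incubated with 5 mM ATP (pH 7) or water for 30 min at 25 C, then a 4 min trypsin pulse at 22 C. Peptides were quantified by DIA-MS (4 replicates). Value is the peptide log2 fold change (treated/control); negative = stabilized. Scale: negative = ligand-stabilized region.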
# 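Also: lysate desalted by size exclusion to strip endogenous ATP, peptide intensities built from DIA-NN precursor signals, and peptides missing any value discarded before comparison.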
# UniProt P37766, sequence (P37766 whole entry): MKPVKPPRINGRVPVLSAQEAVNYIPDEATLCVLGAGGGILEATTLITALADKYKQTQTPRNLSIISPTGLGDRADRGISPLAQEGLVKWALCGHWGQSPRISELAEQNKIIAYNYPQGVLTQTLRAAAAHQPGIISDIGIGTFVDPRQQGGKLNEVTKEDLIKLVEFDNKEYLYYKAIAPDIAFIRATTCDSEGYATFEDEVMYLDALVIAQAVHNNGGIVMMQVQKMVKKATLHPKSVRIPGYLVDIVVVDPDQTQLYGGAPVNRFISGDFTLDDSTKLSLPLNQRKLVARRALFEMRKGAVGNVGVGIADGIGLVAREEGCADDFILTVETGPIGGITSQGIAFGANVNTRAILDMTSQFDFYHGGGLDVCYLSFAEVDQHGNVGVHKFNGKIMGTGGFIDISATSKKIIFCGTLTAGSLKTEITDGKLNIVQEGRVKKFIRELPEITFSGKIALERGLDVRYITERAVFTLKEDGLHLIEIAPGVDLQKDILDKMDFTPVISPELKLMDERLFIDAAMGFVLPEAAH
# UniProt P0AAB8, sequence (P0AAB8 whole entry): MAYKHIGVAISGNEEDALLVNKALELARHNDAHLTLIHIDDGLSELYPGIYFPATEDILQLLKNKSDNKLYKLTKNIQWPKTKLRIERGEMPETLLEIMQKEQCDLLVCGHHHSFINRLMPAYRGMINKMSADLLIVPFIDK
# UniProt P77215, sequence (P77215 whole entry): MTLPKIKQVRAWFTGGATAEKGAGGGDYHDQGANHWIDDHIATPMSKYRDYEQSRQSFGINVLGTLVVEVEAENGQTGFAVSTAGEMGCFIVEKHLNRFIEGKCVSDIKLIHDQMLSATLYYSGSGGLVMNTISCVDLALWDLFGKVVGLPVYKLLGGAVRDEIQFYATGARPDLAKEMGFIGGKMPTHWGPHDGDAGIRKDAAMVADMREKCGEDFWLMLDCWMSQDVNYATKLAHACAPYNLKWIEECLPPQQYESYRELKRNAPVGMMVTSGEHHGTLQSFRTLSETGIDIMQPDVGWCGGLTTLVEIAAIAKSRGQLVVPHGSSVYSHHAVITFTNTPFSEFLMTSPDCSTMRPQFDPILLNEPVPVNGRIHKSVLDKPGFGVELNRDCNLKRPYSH
# UniProt P22634, sequence (P22634 whole entry): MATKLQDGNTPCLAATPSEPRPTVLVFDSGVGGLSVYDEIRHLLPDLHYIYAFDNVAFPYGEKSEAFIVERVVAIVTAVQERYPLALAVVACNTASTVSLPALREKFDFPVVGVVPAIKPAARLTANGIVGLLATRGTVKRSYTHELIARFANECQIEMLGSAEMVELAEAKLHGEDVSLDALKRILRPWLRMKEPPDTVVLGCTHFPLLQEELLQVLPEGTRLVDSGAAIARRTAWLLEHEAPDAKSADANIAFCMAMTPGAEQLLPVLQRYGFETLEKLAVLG
# UniProt Q46851, sequence (Q46851 whole entry): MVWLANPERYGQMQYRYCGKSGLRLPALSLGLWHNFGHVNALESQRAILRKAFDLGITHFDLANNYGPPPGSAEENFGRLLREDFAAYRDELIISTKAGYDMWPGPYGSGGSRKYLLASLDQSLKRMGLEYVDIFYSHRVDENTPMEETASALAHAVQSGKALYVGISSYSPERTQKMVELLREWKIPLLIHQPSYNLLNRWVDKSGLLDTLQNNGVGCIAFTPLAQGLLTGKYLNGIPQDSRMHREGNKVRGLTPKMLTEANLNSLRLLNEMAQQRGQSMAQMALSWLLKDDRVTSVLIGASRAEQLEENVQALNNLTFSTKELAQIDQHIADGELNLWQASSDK
# UniProt P25553, sequence (P25553 whole entry): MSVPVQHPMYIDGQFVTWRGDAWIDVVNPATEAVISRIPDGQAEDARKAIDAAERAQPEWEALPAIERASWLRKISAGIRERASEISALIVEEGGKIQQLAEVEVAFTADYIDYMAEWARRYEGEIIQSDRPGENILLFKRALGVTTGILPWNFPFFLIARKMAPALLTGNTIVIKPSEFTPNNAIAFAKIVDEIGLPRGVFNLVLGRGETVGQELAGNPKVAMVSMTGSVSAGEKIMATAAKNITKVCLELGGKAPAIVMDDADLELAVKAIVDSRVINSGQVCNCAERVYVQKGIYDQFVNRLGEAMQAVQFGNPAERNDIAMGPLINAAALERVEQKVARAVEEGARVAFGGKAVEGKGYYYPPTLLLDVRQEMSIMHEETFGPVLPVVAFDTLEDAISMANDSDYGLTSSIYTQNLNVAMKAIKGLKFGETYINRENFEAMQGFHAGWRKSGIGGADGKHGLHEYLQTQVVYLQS
# UniProt P10907, sequence (P10907 whole entry): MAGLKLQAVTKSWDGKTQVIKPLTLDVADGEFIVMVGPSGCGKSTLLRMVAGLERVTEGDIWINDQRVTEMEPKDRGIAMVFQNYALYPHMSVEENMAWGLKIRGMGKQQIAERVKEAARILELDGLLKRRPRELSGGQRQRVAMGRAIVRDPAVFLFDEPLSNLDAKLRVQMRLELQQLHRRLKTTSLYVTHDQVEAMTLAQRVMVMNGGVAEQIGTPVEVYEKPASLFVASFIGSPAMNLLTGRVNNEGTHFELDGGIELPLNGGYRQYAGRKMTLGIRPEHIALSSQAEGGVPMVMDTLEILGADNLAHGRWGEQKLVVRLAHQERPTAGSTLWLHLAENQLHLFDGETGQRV
# UniProt P37769, sequence (P37769 whole entry): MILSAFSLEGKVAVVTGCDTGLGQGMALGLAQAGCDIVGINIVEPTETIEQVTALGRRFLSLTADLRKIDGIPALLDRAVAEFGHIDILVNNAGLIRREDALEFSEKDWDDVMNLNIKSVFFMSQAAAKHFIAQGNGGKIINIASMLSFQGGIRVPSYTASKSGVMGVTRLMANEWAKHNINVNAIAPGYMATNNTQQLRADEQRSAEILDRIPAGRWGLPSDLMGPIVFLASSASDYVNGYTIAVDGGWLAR
# UniProt P27240, sequence (P27240 whole entry): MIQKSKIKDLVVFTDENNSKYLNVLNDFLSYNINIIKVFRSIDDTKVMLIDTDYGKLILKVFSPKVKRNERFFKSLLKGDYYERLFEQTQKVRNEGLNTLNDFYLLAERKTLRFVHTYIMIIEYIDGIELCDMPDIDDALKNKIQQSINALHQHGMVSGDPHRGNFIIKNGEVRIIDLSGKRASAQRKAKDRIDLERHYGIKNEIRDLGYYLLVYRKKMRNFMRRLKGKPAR
# UniProt P11446, sequence (P11446 whole entry): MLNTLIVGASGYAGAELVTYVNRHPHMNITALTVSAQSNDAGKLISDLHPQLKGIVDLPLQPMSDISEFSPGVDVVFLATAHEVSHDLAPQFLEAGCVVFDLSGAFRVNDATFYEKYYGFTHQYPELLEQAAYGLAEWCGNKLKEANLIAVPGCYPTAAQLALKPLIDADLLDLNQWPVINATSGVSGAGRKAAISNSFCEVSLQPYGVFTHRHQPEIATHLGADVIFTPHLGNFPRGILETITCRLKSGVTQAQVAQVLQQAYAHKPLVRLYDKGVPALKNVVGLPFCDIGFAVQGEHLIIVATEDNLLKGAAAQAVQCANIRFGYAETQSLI
# UniProt P25666, sequence (P25666 whole entry): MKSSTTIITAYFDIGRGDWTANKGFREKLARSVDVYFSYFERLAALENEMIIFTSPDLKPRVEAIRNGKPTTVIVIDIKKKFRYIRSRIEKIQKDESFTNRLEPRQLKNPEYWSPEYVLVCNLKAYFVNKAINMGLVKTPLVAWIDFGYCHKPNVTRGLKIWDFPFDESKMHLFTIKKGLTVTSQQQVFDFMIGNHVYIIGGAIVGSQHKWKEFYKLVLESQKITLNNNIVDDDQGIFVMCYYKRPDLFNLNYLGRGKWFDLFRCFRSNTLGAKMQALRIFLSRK
# UniProt P27238, sequence (P27238 whole entry): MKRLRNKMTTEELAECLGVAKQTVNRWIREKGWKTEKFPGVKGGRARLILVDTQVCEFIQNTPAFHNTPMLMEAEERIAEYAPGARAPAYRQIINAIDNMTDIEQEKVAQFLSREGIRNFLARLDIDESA
# UniProt P23305, sequence (P23305 whole entry): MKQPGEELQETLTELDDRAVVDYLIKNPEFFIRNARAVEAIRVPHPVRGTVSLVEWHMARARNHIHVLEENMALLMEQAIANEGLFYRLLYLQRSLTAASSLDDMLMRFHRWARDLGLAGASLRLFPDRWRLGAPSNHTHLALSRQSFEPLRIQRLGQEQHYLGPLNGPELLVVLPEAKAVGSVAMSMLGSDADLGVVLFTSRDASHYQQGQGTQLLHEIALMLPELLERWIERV
# UniProt P76346, sequence (P76346 whole entry): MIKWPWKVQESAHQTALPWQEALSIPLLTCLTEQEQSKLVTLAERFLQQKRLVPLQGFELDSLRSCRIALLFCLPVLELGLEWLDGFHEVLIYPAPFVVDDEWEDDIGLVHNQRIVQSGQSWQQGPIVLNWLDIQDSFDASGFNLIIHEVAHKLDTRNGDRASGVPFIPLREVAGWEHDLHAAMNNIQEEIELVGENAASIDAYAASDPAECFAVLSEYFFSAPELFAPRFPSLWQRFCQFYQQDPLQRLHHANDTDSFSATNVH
# UniProt P21645, sequence (P21645 whole entry): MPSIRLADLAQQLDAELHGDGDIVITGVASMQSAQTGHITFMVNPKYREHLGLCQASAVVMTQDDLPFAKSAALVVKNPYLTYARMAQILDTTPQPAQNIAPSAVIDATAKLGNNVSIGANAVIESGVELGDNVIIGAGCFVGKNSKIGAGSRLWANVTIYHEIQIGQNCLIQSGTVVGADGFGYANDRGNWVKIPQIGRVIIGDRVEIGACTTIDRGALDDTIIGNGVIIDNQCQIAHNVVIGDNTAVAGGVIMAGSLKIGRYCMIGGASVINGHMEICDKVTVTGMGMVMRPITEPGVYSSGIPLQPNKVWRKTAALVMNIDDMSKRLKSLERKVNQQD
row,Target,log2 fold change
1,"UniProt P37197 (peptide sequence: GDENALTAQQK, peptide start residue: 330)",-0.521
2,"UniProt Q46851 (peptide sequence: YLNGIPQDSR, peptide start residue: 234)",-0.438
3,"UniProt Q59385 (peptide sequence: LVTDEGEK, peptide start residue: 327)",1.76
4,"UniProt P23847 (peptide sequence: MAEMIQADWAK, peptide start residue: 392)",-0.859
5,"UniProt P27240 (peptide sequence: IKDLVVFTDENNSK, peptide start residue: 7)",-0.431
6,"UniProt P0AAB8 (peptide sequence: EQCDLLVCGHHHSFINR, peptide start residue: 102)",-0.697
7,"UniProt P21645 (peptide sequence: KTAALVMNIDDMSKR, peptide start residue: 315)",-0.565
8,"UniProt P23305 (peptide sequence: DLGLAGASLR, peptide start residue: 115)",0.488
9,"UniProt P07862 (peptide sequence: AWTTLGCK, peptide start residue: 244)",-0.633
10,"UniProt P23538 (peptide sequence: QVKIEDVPQEQR, peptide start residue: 278)",-2.56
11,"UniProt P09152 (peptide sequence: GHEFMLK, peptide start residue: 724)",0.491
12,"UniProt P30015 (peptide sequence: TGDTPAQER, peptide start residue: 132)",-2.26
13,"UniProt P27238 (peptide sequence: NKMTTEELAECLGVAK, peptide start residue: 6)",0.577
14,"UniProt P37769 (peptide sequence: LMANEWAK, peptide start residue: 171)",-0.444
15,"UniProt P23865 (peptide sequence: VRLEILPAGK, peptide start residue: 315)",1.04
16,"UniProt P76346 (peptide sequence: LHHANDTDSFSATNVH, peptide start residue: 250)",0.288
17,"UniProt P27859 (peptide sequence: ELLPLIPAEK, peptide start residue: 188)",-0.738
18,"UniProt P11446 (peptide sequence: GAAAQAVQCANIR, peptide start residue: 312)",-0.854
19,"UniProt P10907 (peptide sequence: ILELDGLLK, peptide start residue: 121)",-0.369
20,"UniProt P32053 (peptide sequence: AFEKPQKK, peptide start residue: 202)",-0.721
21,"UniProt P25553 (peptide sequence: VAFGGKAVEGK, peptide start residue: 351)",1.48
22,"UniProt P77215 (peptide sequence: AWFTGGATAEK, peptide start residue: 11)",-0.425
23,"UniProt P77766 (peptide sequence: LAQGGAVTR, peptide start residue: 133)",-0.418
24,"UniProt P29013 (peptide sequence: SREEYLQSQVNMLWR, peptide start residue: 204)",-0.636
25,"UniProt P25666 (peptide sequence: MHLFTIKK, peptide start residue: 171)",-0.804
26,"UniProt P37766 (peptide sequence: AIAPDIAFIR, peptide start residue: 178)",-0.633
27,"UniProt P22634 (peptide sequence: LVDSGAAIAR, peptide start residue: 224)",0.312
28,"UniProt P37760 (peptide sequence: ALQEYCAK, peptide start residue: 138)",-1.03
